# Screens as filed in PubChem BioAssay.
# Rows were chosen to be rich in hits. Some 5.7% of all compounds tested hit in one or more screens of this group.
# hcDAF12 agonist: activators of H. contortus DAF-12 nuclear receptor; activation, % at 6.8 µM; AID 652067; HEK293 hcDAF-12 lit1-tk-luc reporter, luminescence; 0% DMSO, 100% Δ7-dafachronic acid; actives 1.4% (n = 370,000);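 active = activation above the mean of all tested compounds plus 3 SD, cut at about 5.5% in these data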;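 also: 100% = response to 3 µM Δ7-dafachronic acid high control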
# hgDAF-12 ag: hgDAF-12 agonism, primary luciferase screen; activation, % at 6.8 µM; actives 1.8% (n = 370,000); AID 687014; HEK293 GAL4-hgDAF12 UAS-luciferase reporter, agonist luminescence; normalized to butyrate control;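 active = activation above a cutoff set at the mean of all screened compounds plus 3 SD, cut at about 10% in these data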;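 also: 0% = DMSO wells and 100% = sodium butyrate wells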
# DAX1 inh-1: NR0B1 (DAX1) inhibition | HEK293 Gal4-DAX1 luciferase reporter, luminescence | AID 504766 | P51843 | inhibition, % at 6.75 µM | actives 0.99% (n = 340,000);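 active = inhibition above the mean over all tested compounds plus 3 SD, cut at about 4.2% in these data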;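 also: 0% = DAX1-transfected cells with DMSO and 100% = empty-vector control cells with DMSO; inhibition shows as a rise in luminescence from relieved DAX1 repression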
# ssDAF12 agonist: activators of S. stercoralis DAF-12 nuclear receptor | HEK293 ssDAF-12/GRIP1 lit1-tk-luc reporter, luminescence; % of 3 µM dafachronic acid response | activation, % at 6.8 µM | actives 1% (n = 370,000);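 active = activation above the mean over all tested compounds plus 3 SD, cut at about 0.9% in these data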;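 also: 0% = DMSO-only wells and 100% = 3 µM delta7-dafachronic acid wells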
# DAX1 inh-2: inhibitors of DAX1 repression of SF-1 activated StAR promoter | actives 1.1% (n = 370,000) | inhibition, % at 6.8 µM | AID 652010 | HEK293T StAR-luciferase reporter, SF-1/DAX-1 repression relief;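 active = inhibition above the mean over all tested compounds plus 3 SD, cut at about 3.6% in these data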;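 also: 0% = DAX-1 cells with DMSO and 100% = cells lacking DAX-1 with DMSO; higher inhibition means more luminescence from relief of DAX-1 repression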
# AHR activator: activates the human aryl hydrocarbon receptor; P35869; AHR-responsive luciferase reporter cells, luminescence; activation, % at 5 µM; actives 2.5% (n = 320,000); AID 2796; in the data active = activation above about 47%;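 also: 0% = vehicle wells and 100% = reference agonist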
# * = called active by the depositor; . = no result given.
SMILES,hcDAF12 agonist,hgDAF-12 ag,DAX1 inh-1,ssDAF12 agonist,DAX1 inh-2,AHR activator
CN(C(=O)c1ccc(Br)cc1)C1CCS(=O)(=O)C1 (configuration not stated),1,-1,1,-1,1,3
CN1N=C2c3ccccc3CCCC2C1c1ccc(F)cc1 (configuration not stated),5.6*,2,2,0,0,49*
N#CCCn1cc(/C=C/C(=O)O)c(-c2ccc(F)cc2)n1,5,3,5.4*,-1,2,1
Cc1ccccc1OCCSc1nnc(-c2cccnc2)n1N,-3,3,0,-1,0,54*
COc1ccc(C(=O)NC(=S)NNC(=O)c2cnccn2)cc1OC,-1,5,4.9*,-1,0,1
O=C1NCCN1c1ccccc1,0,2,4,-1,-1,.
O=C(Nc1nc2c(F)cc(F)cc2s1)C1CCN(C(=O)c2ccc(F)cc2)CC1,5,10,2,0,4.0*,23
Cc1ccc2nc(SCC(=O)N3CCN(C(=O)c4ccco4)CC3)[nH]c2c1,2,1,0,0,-1,68*
O=C(CSc1nc2ccccc2[nH]1)Nc1ccc(F)c(F)c1,-1,-3,-1,-1,0,1
Cc1ccccc1Cn1c(=O)n(Cc2ccco2)c(=O)c2ccccc21,-1,-1,4.5*,-2,-1,-2
COc1cc(CCN(C(=O)c2cc3ccccc3[nH]2)C(C)c2nc3ccccc3[nH]2)cc(OC)c1 (configuration not stated),-1,-1,.,-1,-2,.
FC(F)(F)c1cccc(NC(=S)Nc2cccc(NC(=S)Nc3cccc(C(F)(F)F)c3)n2)c1,2,7,2,0,-1,66*
CC(C)C(=O)O/N=C(\N)c1ccccn1,0,2,1,-1,0,0
Cc1ccccc1NC1C=CS(=O)(=O)C1 (configuration not stated),-2,0,-1,-1,0,1
CCn1c(/C=C/c2ccccc2C)nc2ccccc2c1=O,-2,5,-2,-1,0,17
COc1cc2c3c(c1)c(N=NC(N)=S)c(O)n3C(C)(C)C=C2C,-1,0,7.1*,0,0,7
COC(=O)[C@H](CCSC)NC(=O)NCCc1ccccc1F,-2,1,1,-1,0,2
Cc1c(O)ccc(C(=O)COc2ccc(F)cc2)c1O,1,12*,3,-1,1,-5
CCCCCOc1ccc(N2C(=O)C3C4C=CC(C3C2=O)N(C)C4=O)cc1 (configuration not stated),0,-1,0,-2,-1,5
CCc1cc2c(=O)c(-c3ccc4c(c3)OCCO4)coc2cc1OC(=O)c1ccco1,3,11*,1,-1,3,-2
CCCc1nn(C)c(C(=O)Nc2cccc(Cl)c2)c1Cl,-4,-7,1,-2,-2,89*
COc1cc(Cl)ccc1OCc1cc(C(=O)NCC(C)(C)N2CCOCC2)no1,2,6,-1,-1,1,.
COc1ccccc1N=c1sc2ccccc2n1C,-1,-1,0,-2,0,20
CCC1(c2ccc(F)cc2)NC(=O)N(CC(=O)Nc2ccc3c(c2)OCCO3)C1=O (configuration not stated),2,-1,0,-1,4,3
COc1ccccc1NC(=S)NNC(=O)c1nn(C)c(C)c1Br,3,12*,2,0,1,-1
SMILES,hcDAF12 agonist,hgDAF-12 ag,DAX1 inh-1,ssDAF12 agonist,DAX1 inh-2,AHR activator
C/C(=N\NC(=O)c1cccc(O)c1)c1ccc(NC(=O)Cc2ccccc2)cc1,2,10,1,0,6.8*,-3
CC1(C)[C@H]2CC[C@]1(C)[C@@H](OC(=O)C[N+]1(C)CCOCC1)C2,-1,1,0,-1,0,1
Cc1ccc(S(=O)(=O)N2CCCCC2CCNC(=O)C(=O)Nc2ccccc2F)cc1 (configuration not stated),-1,0,0,0,0,0
Cn1c(=O)cc(SCC(=O)NCc2ccco2)c2ccccc21,-2,-4,4,-1,0,1
Cc1[nH]c2ccccc2c1/C=N/NC(=O)CNC(=O)c1ccco1,3,2,.,0,1,12
Cc1cccc(C2Nc3ccccc3C(=O)N2NC(=O)c2ccc([N+](=O)[O-])cc2)n1 (configuration not stated),-2,-2,1,-1,0,0
Cc1c(C(=O)NC2CCCc3ccccc32)oc2ccc(S(=O)(=O)N3CCOCC3)cc12 (configuration not stated),-1,-1,5.8*,-1,-1,0
Cc1cccc(N2CCN(C(=O)CN3C(=O)C4CC=CCC4C3=O)CC2)c1C (configuration not stated),2,11*,1,0,2,2
CN(C)c1ccc(CNC(=O)C2(C)Cc3c(-c4cccc(C(N)=O)c4)ccnc3O2)cc1 (configuration not stated),-1,-5,.,0,-1,.
O=C(CSc1nc2ccc(N3CCOCC3)cc2c(=O)n1CCc1ccccc1)NCC1CCCO1 (configuration not stated),1,0,0,-1,0,43
O=C(N/N=C/c1c(Cl)cccc1Cl)c1ccccc1F,1,3,-1,-1,0,60*
c1ccc(SCCCCNC2CCCC2)cc1,1,1,0,1.7*,1,0
Cc1nnc2n(C)c(=O)c3c4c(sc3n12)COC(C)(C)C4,-1,4,-1,-1,0,-1
Cc1csc(NC(=O)c2cccc(C)c2C)n1,1,6,1,0,0,-2
Cc1nc2sc(C#N)c(N)c2c2c1CCCC2,-2,0,-1,-2,0,-3
CCNC(=O)Nc1nc2ccccc2s1,0,13*,1,0,2,13
Cc1ccc(C)c(NCC(O)c2ccccc2)c1 (configuration not stated),-2,1,-3,-2,0,52*
CCOC(=O)/C(C#N)=C/Nc1ccccc1NS(=O)(=O)c1ccc2c(c1)OCCO2,-2,-1,1,-1,-2,14
Cc1cc(=O)nc2c3ccccc3n(CC(=O)NC(C)c3ccc4c(c3)OCCO4)n12 (configuration not stated),6.0*,0,0,0,0,21
Cc1nn(-c2ccccc2)c(N)c1N=Nc1cccc(S(=O)(=O)N2CCOCC2)c1,-3,-3,-1,-2,-1,14
O=C(CSc1ncccn1)Nc1cc(Cl)ccc1[N+](=O)[O-],0,2,4.8*,0,0,3
COCC(=O)Nc1c(C(=O)Nc2ccccc2OC)oc2ccccc12,3,2,0,0,-1,84*
O=C(NC(=S)Nc1cccc(NC(=S)NC(=O)c2ccccc2)c1)c1ccccc1,5,4,-2,0,-1,.
O=C(Nc1ccc(S(=O)(=O)N2CCCC2)cc1)c1cc(=O)c2ccccc2o1,0,2,4.3*,-1,1,12
